The conditions of assay [1]: Ebola virus entry assay, green channel fluorescence.
The conditions of assay [2]: Ebola virus entry assay, reporter ratio channel.
For assay [3] the following is noted: Ebola virus entry assay, blue channel (ratio component).
The nature of assay [4]: qHTS assay for measurement of the activity of small molecule inhibitors on Zika virus induced Caspase-3 activity in human astrocytoma cells (AID 1224859).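 Further: plate controls were ZIKV-infected untreated cells for no effect and uninfected cells for full effect.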 To be noted: SNB-19 ZIKV-induced caspase-3/7, luminescence, 6 h; series mostly up to 45.7 µM. The method in brief:
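Percent inhibition of virus-induced caspase-3/7 signal is calculated against uninfected and ZIKV-infected control cells. Cells are SNB-19, infected at 2 FFU/cell for 6 h after 1 h compound exposure.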

A short description of assay [5]: qHTS assay to identify small molecule inhibitors of chordoma cells - UCH-1 (AID 1259355). Further: nearly all actives have a fitted effect of over 55% in size. Further: potency means the concentration at half of the fitted maximal effect. To be noted: UCH-1 chordoma viability, CellTiter-Glo, 48 h, combination; series mostly up to 46.1 µM. Put shortly:
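800 cells/well, overnight attach; compounds pinned at 15 concs, then auranofin/camptothecin/doxorubicin/rubitecan/topotecan combo added; 48hr 37 C, 5% CO2; CellTiter-Glo, 30min RT, luminescence.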

The nature of assay [6]: qHTS assay to identify small molecule inhibitors of chordoma cells - UCH-2 (AID 1259356). Further: on the % scale 0 is the no-effect control and ±100 the full control effect. To be noted: UCH-2 chordoma viability, CellTiter-Glo ATP luminescence, 48 h; series mostly up to 46.1 µM.
The conditions of assay [7]: Ebola virus entry reporter assay, green channel fluorescence.
For assay [8] the following is noted: Ebola virus entry cell assay, ratio channel.
A short description of assay [9]: qHTS assay for measurement of the activity of small molecule inhibitors on Zika virus induced Caspase-3 activity in human iPSC derived neural progenitor cells (hNPCs) (AID 1224857). Further: nearly all actives have a fitted effect of over 65% in size. Further: potency means the concentration at half of the fitted maximal effect. To be noted: hNPCs ZIKV-induced caspase-3/7, Caspase-Glo luminescence, 6 h; series mostly up to 45.7 µM. The method in brief: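 Cells were plated at 350 per well and grown 16 to 20 hours. Compound pretreatment lasted one hour, after which ZIKV (2 FFU/cell) was added for 6 hours. Percent inhibition was normalized between uninfected and infected controls.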

Assay [10] is described as follows: High-throughput drug toxicity screening in the BPDCN cell line Gen2.2 (AID 1224824; call rule not given here;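 further: cells exposed to compounds for 48 h before reading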). To be noted: Gen2.2 BPDCN cells; at 45.8 µM (top of the series). The method in brief: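 CellTiter-Glo luminescence after 48 h compound exposure of Gen2.2 cells; percent activity set with DMSO as 100% and bortezomib (9.2 uM final) as 0%. Cells seeded at 500 per well, RPMI + 10% FBS, 37 °C.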

Assay [11] in a line: qHTS Screen of the MIPE 4.0 Collection Against Ewings Sarcoma (TC71) (AID 1259253). Further: nearly all actives have a fitted effect of over 40% in size. Further: potency means the concentration at half of the fitted maximal effect. To be noted: TC71 Ewing sarcoma viability, CellTiter-Glo, 48 h; series mostly up to 45.8 µM. Put shortly:
(§1)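 CellTiter-Glo luminescence after 48 h compound exposure (titration) gave viability; percent activity used DMSO-treated cells as no inhibition and medium-only wells as full inhibition. Cells grown in RPMI/5% FBS, dosed 4 h post-seeding.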

The nature of assay [12]: qHTS Screen of the MIPE 4.0 Collection Against Ewings Sarcoma (EW8) (AID 1259255). Further: nearly all actives have a fitted effect of over 35% in size. Further: potency means the concentration at half of the fitted maximal effect.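 On viability: 100% = DMSO-treated cells and 0% = medium-only wells without cells.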 To be noted: EW8 Ewing sarcoma viability, CellTiter-Glo, 48 h; series mostly up to 45.8 µM. The method in brief:
as §1

Assay [13] in a line: Immunotoxin (HA22) sensitization/mitigation study. Vehicle arm (PBS) (AID 1159510; call rule not given here; further: potency means the concentration at half of the fitted maximal effect). To be noted: cancer cells viability with PBS vehicle (HA22 study); series mostly up to 46.1 µM.
Assay [14] is described as follows: Immunotoxin (SS1P) sensitization/mitigation study. Vehicle arm (DMEM) (AID 1159513; call rule not given here; further: potency means the concentration at half of the fitted maximal effect). To be noted: cell viability with vehicle (DMEM); series mostly up to 46.1 µM.
Assay [15] can be described thus: Identifying Small Molecule Inhibitors of Pancreatic Cancer Stem Cells (A2780, Spheroid) (AID 1259357).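 Further: compound exposure lasted 48 h before the ATP luminescence read; 100% = DMSO treated cells and 0% = wells without cells.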 To be noted: Potency: A2780 spheroid viability; series mostly up to 46.1 µM. The method in brief:
(§2)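 Endpoint: ATP-based luminescence, 48 h drug exposure. Bortezomib at 9.2 uM final as full-kill control; DMSO vehicle as negative control; activity normalized between vehicle and cell-free wells.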

Assay [16] is described as follows: Identifying Small Molecule Inhibitors of Pancreatic Cancer Stem Cells (SN12C, Spheroid) (AID 1259360).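 Further: 100% = DMSO-treated cells and 0% = wells without cells.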 To be noted: Potency: SN12C spheroid viability; series mostly up to 46.1 µM. Put shortly:
as §2

The nature of assay [17]: Identifying Small Molecule Inhibitors of Pancreatic Cancer Stem Cells (A278, Adherent) (AID 1259361). Further: nearly all actives have a fitted effect of over 35% in size. To be noted: series mostly up to 46.1 µM. Put shortly: (§3)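 Cytotoxicity read by CellTiter-Glo luminescence after 48 h compound exposure at 37C; percent activity scaled between DMSO-treated cells and cell-free wells. Spheroid formats used cells pre-formed 14 days in stem cell media on hydrogel.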

Assay [18] is described as follows: Identifying Small Molecule Inhibitors of Pancreatic Cancer Stem Cells (SN12C, Adherent) (AID 1259358).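 Further: cell survival measured after 48 h of compound exposure.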 To be noted: viability/growth inhibition; series mostly up to 46.1 µM. The method in brief: as §3
Setting [19] is: AC50: Channel type: primary unless noted, outcome: Channel type: primary unless noted.

One may read the AC50 as the concentration giving half of the maximal activity seen.

Where “and” joins values, the source holds several entries; their conditions need not be identical. Equal values may be shown once. Results filed as inconclusive are left out. For some assays here: Potency and affinity values are given separately. Calls of active or inactive are those of the source. For most assays here, the call rests on the fitted dose curve; in most records, active means well fitted curve in the direction sought with a large enough effect; inconclusive means small, poorly fitted or top-dose-only effect, or another doubt; inactive means no such curve, though single readings can be large; an effect the other way counts as inactive or inconclusive.

For `COc1ccc(Cc2nccc3cc(OC)c(OC)cc23)cc1OC`, the result in assay [1], in [2] (setting [19]), in [3] and in assay [4] was inactive. Further, the Potency result in [5] and in assay [6] was “inactive” each time.
Turning to `Nc1nc(N)c2nc(-c3ccccc3)c(N)nc2n1`, the molecule was called inactive in assay [1], in [2] (setting [19]), in assay [7] and in assay [8].
As for `COc1ccccc1N1CCNCC1`, the result in assay [1], in [2] (setting [19]) and in [4] was inactive. The Potency result in assay [9], in assay [5] and in assay [6] was “inactive” throughout.
For `Oc1ccccc1-c1ccccc1`, the molecule was called inactive in [1], in assay [2] (setting [19]) and in assay [4]. The Potency result in assay [9], in assay [5] and in assay [6] was “inactive” in each case.
As for `Cc1ncc([N+](=O)[O-])n1CCO`, the molecule was classed as inactive in assay [1], in [2] (setting [19]), in assay [7] and in assay [8].
Consider `COc1ccc(C(CN(C)C)C2(O)CCCCC2)cc1` (stereo not drawn), for which, in assay [10], the cell viability, % of control (lower = more cytotoxic) was determined as 171%. The Potency entry in assay [11] is “inactive”. In addition, in assay [12], the Potency was 26.4 µM (active).
Consider `CN(C)[C@@H]1C(=O)C(C(N)=O)=C(O)[C@@]2(O)C(=O)C3=C(O)c4c(O)cccc4[C@@](C)(O)[C@H]3C[C@@H]12`, for which the cell viability, % of control (lower = more cytotoxic) in [10] stood at 333%. Further, the Potency in [11] was 3.72 µM (active); in assay [12] it was 11.8 µM (active).
For `C[C@]12CC[C@@H]3c4ccc(O)cc4C[C@@H](CCCCCCCCCS(=O)CCCC(F)(F)C(F)(F)F)[C@H]3[C@@H]1CC[C@@H]2O` (stereo partly drawn), the outcome in [2] (Channel type: confirmation) and in assay [2] (Channel type: primary) was inactive.
Consider `Cc1nc(Nc2ncc(C(=O)Nc3c(C)cccc3Cl)s2)cc(N2CCN(CCO)CC2)n1`, for which the Potency is 5.9 µM (active) in assay [13] and 20.9 µM (active) in [14].
Turning to `CCN(CC)CCN1C(=O)CN=C(c2ccccc2F)c2cc(Cl)ccc21`, the Potency result in assay [9], in assay [5] and in assay [6] was “inactive” each time. Also, in assay [4], the outcome was inactive.
With `COc1cccc2c1C(=O)c1c(O)c3c(c(O)c1C2=O)C[C@@](O)(C(=O)CO)C[C@@H]3O[C@H]1C[C@H](N)[C@H](O)[C@H](C)O1`, the Potency in assay [14] is 0.187 µM (active).
`Cc1ccc(-c2cc(C(F)(F)F)nn2-c2ccc(S(N)(=O)=O)cc2)cc1`: in assay [14], the Potency was 38.2 µM (active).
On to `C=C1C[C@@H]2[C@H](CC[C@]3(C)C(=O)CC[C@@H]23)[C@@]2(C)C=CC(=O)C=C12`, for which the Potency result in [9], in assay [5] and in assay [6] was “inactive” throughout.
Consider `O=c1[nH]c2ccccc2n1C1CCN(CCCC(c2ccc(F)cc2)c2ccc(F)cc2)CC1`, for which the Potency result in assay [9] and in assay [6] was “inactive” throughout.
In the case of `COc1cc(Nc2c(C#N)cnc3cc(OCCCN4CCN(C)CC4)c(OC)cc23)c(Cl)cc1Cl`, the AC50 in assay [2] (setting [19]) was 1.41 µM (active). Also, the values for the Potency in [13] and in [14] were 13.2 µM (active) and 23.5 µM (active), respectively.
`CNC(=O)N1N=C(c2ccc(N)cc2)c2cc3c(cc2CC1C)OCO3` (stereo not drawn): the Potency in assay [14] is 5.26 µM (active). Moreover, in assay [10], the cell viability, % of control (lower = more cytotoxic) was 24.2%. Also, the molecule was classed as inactive in assay [4]. Further, the Potency entry in assay [15] and in assay [16] was “inactive” in each case. Besides, the IC50 (viability decrease) in assay [17] was 7.43 µM (active).
Regarding `O=c1[nH]c2ccccc2n1CCCN1CCC(n2c(=O)[nH]c3cc(Cl)ccc32)CC1`, the concentration at half-maximal activity (AC50) in assay [2] (setting [19]) is 25.1 µM (active). In assay [10], the cell viability, % of control (lower = more cytotoxic) turned out to be 278%. Further, the outcome in assay [4] was inactive. Moreover, the Potency result in [11], in assay [5] and in assay [6] was “inactive” throughout.
`Oc1cc(Cl)ccc1Oc1ccc(Cl)cc1Cl`: the AC50 in [2] (setting [19]) is 7.08 µM (active) and 14.1 µM (active). Moreover, the molecule was called inactive in [4]. The Potency entry in assay [6] was “inactive”.
As for `Cc1ccc2c(c1)C1CN(C)CCC1N2` (stereo not drawn), in [2] (setting [19]), the AC50 was 10 µM (active). In [4], the result was inactive. The Potency entry in assay [5] and in [6] was “inactive” each time.
Regarding `CNC(=O)c1ccc(N2C(=S)N(c3ccc(C#N)c(C(F)(F)F)c3)C(=O)C23CCC3)cc1F`, in assay [10], the cell viability, % of control (lower = more cytotoxic) stood at 16.5%. Further, the Potency entry in [9] is “inactive”. Besides, the outcome in [4] was inactive. Moreover, in [17], the IC50 (viability decrease) was 23.5 µM (active).
`COc1ccc(C(=O)c2c(C)n(CCN3CCOCC3)c3ccccc23)cc1`: in [2] (setting [19]), the AC50 was 35.5 µM (active). Further, in assay [13], the Potency is 20.9 µM (active). Further, in assay [10], the cell viability, % of control (lower = more cytotoxic) stood at 100%. In addition, the Potency result in [9], in [11], in assay [12], in [5], in assay [6] and in assay [15] was “inactive” in each case. Besides, in assay [18], the Potency result is “inactive”. Further, the result in [4] was inactive.
On to `COC1(CS(=O)c2ccccc2)CCN(CCc2c[nH]c3ccc(F)cc23)CC1` (stereo not drawn), for which the Potency entry in [14] was “inactive”. Further, the cell viability, % of control (lower = more cytotoxic) in [10] was 66.1%. For the same molecule, the Potency in [9] is 20.9 µM (active); in [11] it was 5.9 µM (active). The call in assay [4] was inactive. The IC50 (viability decrease) result in assay [17] is “inactive”.
For `Cc1sc2c(c1C)C(c1ccc(Cl)cc1)=N[C@@H](CC(=O)OC(C)(C)C)c1nnc(C)n1-2`, the Potency in assay [13] is 0.0743 µM (active); in assay [14], 10.5 µM (active); in [11], 1.48 µM (active); in assay [12], 16.6 µM (active). Besides, in assay [10], the cell viability, % of control (lower = more cytotoxic) was determined as 1.32%. Moreover, the call in assay [4] was inactive.
Consider `COc1cc([C@@H]2c3cc4c(cc3[C@H](O)[C@H]3COC(=O)[C@H]23)OCO4)cc(OC)c1OC`, for which the AC50 in assay [2] (setting [19]) is 5.01 µM (active). The Potency was 0.0037 µM (active) in assay [13] and 0.0083 µM (active) in assay [14].
As to `CC1=C2C[C@@H]3[C@@H](CC=C4C[C@@H](O)CC[C@@]43C)[C@@H]2CC[C@]12O[C@H]1C[C@H](C)CN[C@H]1[C@H]2C`, the Potency in assay [13] was 23.5 µM (active); in [14] it was 20.9 µM (active). In addition, the cell viability, % of control (lower = more cytotoxic) in [10] is 107%. For the same molecule, the Potency result in assay [9], in assay [18] and in assay [16] was “inactive” throughout. For the same molecule, in assay [4], the molecule was called inactive. For the same molecule, the IC50 (viability decrease) result in assay [17] was “inactive”.
`Fc1ccc(C(OCCN2CCN(CCCc3ccccc3)CC2)c2ccc(F)cc2)cc1`: the AC50 in assay [2] (setting [19]) is 2.82 µM (active). For the same molecule, the cell viability, % of control (lower = more cytotoxic) in assay [10] is 57.3%. In addition, in assay [4], the outcome was inactive. Besides, the Potency in [11] is 18.7 µM (active); in assay [12], 20.9 µM (active); in [5] it was 31.6 µM (active).

The record behind these values is PubChem BioAssay (NCATS).
